Test results: PubChem BioAssay
Values without a mark were called inactive. The source made the active and inactive calls.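 How the source made its calls, unless noted: active means compounds that lower survival of HCT116 colon cancer cells in the luminescence readout, no numeric limit stated; inactive means the rest.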

assay: GLP1 release stimulators, primary, NCI-H716, NPC library (AID 1117341;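 active means compound raises GLP1 secretion from the human gut endocrine cells, with no numeric limit stated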; further: reference of the scale not given here); conditions: NCI-H716 cells, at 10 µM, hits give high values

Structure (SMILES) | GLP1 secretion stimulation
NC1[C@H]2CN(c3nc4c(cc3F)c(=O)c(C(=O)O)cn4-c3ccc(F)cc3F)C[C@@H]12 (stereo partly drawn) | -0.1%
CCn1c(=O)c2c(nc(C=Cc3ccc(OC)c(OC)c3)n2C)n(CC)c1=O | -3%
COc1ccc(CCN(C)CCCC(C#N)(c2cc(OC)c(OC)c(OC)c2)C(C)C)cc1OC (stereo not drawn) | 5.2%
N[C@@H](CC(=O)O)C(=O)O | -0.5%
C[C@]12CCC(=O)C=C1CC[C@@H]1[C@@H]2CC[C@@]2(C)[C@H]1CC[C@]2(O)C(=O)CO | 1.1%
O=c1[nH]c(=O)n([C@H]2C[C@H](O)[C@@H](CO)O2)cc1Br | 0.6%
CC1=C(CC(=O)O)c2cc(F)ccc2/C1=C\c1ccc(S(C)(=O)=O)cc1 | -0.4%
CCN1CCc2nc(N)oc2CC1 | -1.2%
NC(CO)(CO)CO | 3.3%
NC(=O)c1cn(Cc2c(F)cccc2F)nn1 | -0.1%
CSc1ccc(C(=O)c2[nH]c(=O)[nH]c2C)cc1 | 0.1%
CC(=O)Oc1cc(C(F)(F)F)ccc1C(=O)O | -6.4%
NC(N)=NCCC[C@H](N)C(=O)O | 2.9%
COC(=O)C1=C(C#N)NC(C)=C(C(=O)OC(C)C)C1c1cccc([N+](=O)[O-])c1 (stereo not drawn) | -3.9%
CCCCCCCCCCCCCCCCO | -3.8%
O=C1NC(=O)[C@@]2(CCOc3ccc(F)cc32)N1 | 0%
COc1cc(C)c(C=CC(C)=CC=CC(C)=CC(=O)O)c(C)c1C | -3.9%
C[N+](C)(C)CCOC(=O)CCC(=O)OCC[N+](C)(C)C | 3.2%
Cc1nc2c([nH]1)c(=O)n(C)c(=O)n2Cc1ccco1 | 2.9%
OCCN1CCN(CC/C=C2/c3ccccc3Sc3ccc(C(F)(F)F)cc32)CC1 | 69.1% (active)

Structure (SMILES) | GLP1 secretion stimulation
CC(C)(C)c1ccc(C(=O)CCCN2CCC(OC(c3ccccc3)c3ccccc3)CC2)cc1 | 6%
Nc1cc(=O)[nH]c(N)n1 | -2.3%
CC(=O)[C@@]1(O)CC[C@H]2[C@@H]3CCC4=CC(=O)CC[C@]4(C)[C@H]3CC[C@@]21C | 2%
COc1cc(C=O)ccc1O | 0.6%
COC(=O)C1=C(C)NC(C)=C(C(=O)OC(C)(C)CN(C)CCC(c2ccccc2)c2ccccc2)C1c1cccc([N+](=O)[O-])c1 (stereo not drawn) | -3.7%
CCC(=O)c1ccc2c(c1)N(CCCN(C)C)c1ccccc1S2 | -2.4%
COC(=O)C(c1ccccc1Cl)N1CCc2sccc2C1 (stereo not drawn) | 3.9%
OCCN1CCN(CCCN2c3ccccc3C=Cc3ccccc32)CC1 | 2%
CCNC(=O)N1CCN(CCCC(c2ccc(F)cc2)c2ccc(F)cc2)CC1 | 7.1%
C(=C\c1ccccc1)/CN1CCN(C(c2ccccc2)c2ccccc2)CC1 | -2.7%
Nc1cccc2c1CN(C1CCC(=O)NC1=O)C2=O (stereo not drawn) | 0%
COC(=O)[C@@H](N)Cc1ccc(O)c(O)c1 | 5.5%
CCCCc1ncc(/C=C(\Cc2cccs2)C(=O)O)n1Cc1ccc(C(=O)O)cc1 | -2.1%
O=C(O)CN(CCOCCOCCN(CC(=O)O)CC(=O)O)CC(=O)O | 1.8%
CCCCCCCCCCCCCCC[C@H](O)[C@@H](N)CO | 7.7%
O=C(O)CP(=O)(O)O | 0.3%
N[C@@H](COP(=O)(O)O)C(=O)O | -1%
O=S(=O)(O)Oc1ccc(C(c2ccc(OS(=O)(=O)O)cc2)c2ccccn2)cc1 | 1.3%
CCN(CC)CCCN(c1ccccc1)C1Cc2ccccc2C1 | -4.5%

assay: HCT116 colon cancer cell growth inhibition, primary screen, CellTiter-Glo luminescence, NPC library (AID 1117342); conditions: at 20 µM (top of the series)

Structure (SMILES) | inhibition of viability
NC1[C@H]2CN(c3nc4c(cc3F)c(=O)c(C(=O)O)cn4-c3ccc(F)cc3F)C[C@@H]12 (stereo partly drawn) | 58.4% (active)
CCn1c(=O)c2c(nc(C=Cc3ccc(OC)c(OC)c3)n2C)n(CC)c1=O | -3.5%
COc1ccc(CCN(C)CCCC(C#N)(c2cc(OC)c(OC)c(OC)c2)C(C)C)cc1OC (stereo not drawn) | 18.9%
N[C@@H](CC(=O)O)C(=O)O | 1.9%
C[C@]12CCC(=O)C=C1CC[C@@H]1[C@@H]2CC[C@@]2(C)[C@H]1CC[C@]2(O)C(=O)CO | 25.1%
O=c1[nH]c(=O)n([C@H]2C[C@H](O)[C@@H](CO)O2)cc1Br | 14.8%
CC1=C(CC(=O)O)c2cc(F)ccc2/C1=C\c1ccc(S(C)(=O)=O)cc1 | 66.3% (active)
CCN1CCc2nc(N)oc2CC1 | 5.2%
NC(CO)(CO)CO | -37%
NC(=O)c1cn(Cc2c(F)cccc2F)nn1 | 18.7%
CSc1ccc(C(=O)c2[nH]c(=O)[nH]c2C)cc1 | -7%
CC(=O)Oc1cc(C(F)(F)F)ccc1C(=O)O | 16.4%
NC(N)=NCCC[C@H](N)C(=O)O | -16.4%
COC(=O)C1=C(C#N)NC(C)=C(C(=O)OC(C)C)C1c1cccc([N+](=O)[O-])c1 (stereo not drawn) | 56.2% (active)
CCCCCCCCCCCCCCCCO | -2.3%
O=C1NC(=O)[C@@]2(CCOc3ccc(F)cc32)N1 | 4.6%
COc1cc(C)c(C=CC(C)=CC=CC(C)=CC(=O)O)c(C)c1C | 52.1% (active)
C[N+](C)(C)CCOC(=O)CCC(=O)OCC[N+](C)(C)C | 3.4%
Cc1nc2c([nH]1)c(=O)n(C)c(=O)n2Cc1ccco1 | 4.7%
OCCN1CCN(CC/C=C2/c3ccccc3Sc3ccc(C(F)(F)F)cc32)CC1 | 126% (active)

Structure (SMILES) | inhibition of viability
CC(C)(C)c1ccc(C(=O)CCCN2CCC(OC(c3ccccc3)c3ccccc3)CC2)cc1 | 114% (active)
Nc1cc(=O)[nH]c(N)n1 | -16.3%
CC(=O)[C@@]1(O)CC[C@H]2[C@@H]3CCC4=CC(=O)CC[C@]4(C)[C@H]3CC[C@@]21C | 20.1%
COc1cc(C=O)ccc1O | -10.3%
COC(=O)C1=C(C)NC(C)=C(C(=O)OC(C)(C)CN(C)CCC(c2ccccc2)c2ccccc2)C1c1cccc([N+](=O)[O-])c1 (stereo not drawn) | 94% (active)
CCC(=O)c1ccc2c(c1)N(CCCN(C)C)c1ccccc1S2 | 46.9%
COC(=O)C(c1ccccc1Cl)N1CCc2sccc2C1 (stereo not drawn) | 52.7% (active)
OCCN1CCN(CCCN2c3ccccc3C=Cc3ccccc32)CC1 | 56.9% (active)
CCNC(=O)N1CCN(CCCC(c2ccc(F)cc2)c2ccc(F)cc2)CC1 | 85.2% (active)
C(=C\c1ccccc1)/CN1CCN(C(c2ccccc2)c2ccccc2)CC1 | 84.4% (active)
Nc1cccc2c1CN(C1CCC(=O)NC1=O)C2=O (stereo not drawn) | -8.6%
COC(=O)[C@@H](N)Cc1ccc(O)c(O)c1 | 8.3%
CCCCc1ncc(/C=C(\Cc2cccs2)C(=O)O)n1Cc1ccc(C(=O)O)cc1 | 0%
O=C(O)CN(CCOCCOCCN(CC(=O)O)CC(=O)O)CC(=O)O | 5.2%
CCCCCCCCCCCCCCC[C@H](O)[C@@H](N)CO | 69.8% (active)
O=C(O)CP(=O)(O)O | -1.37%
N[C@@H](COP(=O)(O)O)C(=O)O | 0%
O=S(=O)(O)Oc1ccc(C(c2ccc(OS(=O)(=O)O)cc2)c2ccccn2)cc1 | -5.5%
CCN(CC)CCCN(c1ccccc1)C1Cc2ccccc2C1 | 50.6% (active)
